Assay results published in PubChem BioAssay AID488969 (Vanderbilt High Throughput Screening Facility, 2010).
The full ranking holds about 110,000 compounds; the median of “z-score” is about -0.1, and the highest 2% start at about 2. The sample as a whole holds a higher share of the highest values than the screen did. Calls of active or inactive are those of the source.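 Rule for the calls: active = z-score in the third read window above 3 or below -3; inactive = the rest.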

The compounds below were run against Metabotropic glutamate receptor 8 (Rattus norvegicus) (UniProt P70579) (assay: rat mGluR8 modulators via GIRK flux, primary screen, cell-based, thallium flux, HTS (AID 488969)). Details: HEK293 rat mGluR8, GIRK (G protein-gated inwardly rectifying potassium channel) thallium flux, FluoZin2; at 10 µM; stronger effect = higher value; submaximal glutamate (EC20) added with thallium.
Metabotropic glutamate receptor 8 (Rattus norvegicus), sequence (P70579 whole entry, looked up): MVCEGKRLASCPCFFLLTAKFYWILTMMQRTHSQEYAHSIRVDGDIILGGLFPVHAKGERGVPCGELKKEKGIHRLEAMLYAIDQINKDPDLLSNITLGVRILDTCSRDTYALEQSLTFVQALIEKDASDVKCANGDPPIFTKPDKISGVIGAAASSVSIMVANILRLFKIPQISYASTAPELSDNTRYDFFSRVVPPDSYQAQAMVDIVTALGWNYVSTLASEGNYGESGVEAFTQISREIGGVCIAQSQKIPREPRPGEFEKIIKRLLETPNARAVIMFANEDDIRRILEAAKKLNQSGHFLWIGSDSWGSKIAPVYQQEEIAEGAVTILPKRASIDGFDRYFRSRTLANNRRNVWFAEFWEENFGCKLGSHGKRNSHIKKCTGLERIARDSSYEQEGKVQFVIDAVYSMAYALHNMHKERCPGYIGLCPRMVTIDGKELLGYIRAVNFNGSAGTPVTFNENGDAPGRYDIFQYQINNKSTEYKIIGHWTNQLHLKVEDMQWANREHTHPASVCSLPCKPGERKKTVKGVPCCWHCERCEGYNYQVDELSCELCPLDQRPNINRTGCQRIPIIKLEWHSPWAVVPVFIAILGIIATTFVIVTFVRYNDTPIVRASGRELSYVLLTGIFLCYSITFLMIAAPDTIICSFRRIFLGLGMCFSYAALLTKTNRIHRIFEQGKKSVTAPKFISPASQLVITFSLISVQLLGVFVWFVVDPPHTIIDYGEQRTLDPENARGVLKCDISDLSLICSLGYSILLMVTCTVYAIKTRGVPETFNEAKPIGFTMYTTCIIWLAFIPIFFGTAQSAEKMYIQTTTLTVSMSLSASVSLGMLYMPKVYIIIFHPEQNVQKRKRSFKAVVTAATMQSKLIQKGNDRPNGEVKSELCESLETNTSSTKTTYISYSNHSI
In the case of `CCOc1ccc(NC(=O)Nc2ccc3nccnc3c2)cc1`, the z-score is reported as -0.163. For `S=c1nc(-c2ccccc2)n(Cc2ccco2)c2c1CCCC2`, the z-score was 2.16. In the case of `FC(F)Sc1ccc(NC(=S)NCC2CCCCC2)cc1`, the z-score is reported as -0.233. Work on `CC(C)=CCC/C(C)=C/C=N/NC(=O)c1ccccc1[N+](=O)[O-]` yielded a z-score of -0.0423. In the case of `O=C(NC(C(=O)O)c1ccccc1)c1ccccc1` (stereo not given), the z-score is reported as 0.488. Compound `CCOC(=O)C1=NN(C(=O)c2ccco2)C2(CC2)C1` has a z-score of -0.239. Compound `CCCCCn1c(CN(C)Cc2ccccc2)nc2c1c(=O)n(C)c(=O)n2C` has a z-score of 0.218. For `O=C(NC(=S)Nc1ccc2c(c1)OCO2)c1ccccc1`, the z-score was 3.25 (active). In the case of `Cc1ccc(N(C(=O)CS(=O)CC(=O)Nc2ccc(F)cc2)C(C(=O)NC2CCCCC2)c2ccco2)cc1` (stereo not given), the z-score is reported as -0.219. In the case of `Cc1[nH]n(-c2ccccc2)c(=O)c1N=Nc1nccs1`, the z-score is reported as 14.8 (active). Compound `Cc1c(NC(=O)C(C)Sc2nnc(-c3ccccc3)o2)c(=O)n(-c2ccccc2)n1C` (stereo not given) has a z-score of -0.308. With `Cc1cc(NC(=O)CSc2nc3ccsc3c(=O)n2NC(=O)c2ccccc2)no1` the z-score was 3.32 (active). `CCCN(CCC)CCCNC(=O)c1cc2c(=O)n(C)c3ccccc3c2n1C` was tested, and the z-score was 4 (active). For `Nc1ccccc1C(=O)NNc1ncc(C(F)(F)F)cc1Cl`, the z-score was 0.251. In the case of `CC(C)(C)c1ccc(CN2C3=NCCCN3c3ccccc32)cc1`, the z-score is reported as 4.19 (active). For `Cc1ccc(S(=O)(=O)NCCSCc2ccccc2)cc1`, the z-score was -0.24. `Cc1cccc(N=c2oc3cc(O)ccc3cc2C(N)=O)c1` showed a z-score of 0.0144. Work on `Cc1ccc(S(=O)(=O)N(C)C)cc1NC(=O)COC(=O)c1ccc2c(c1)OCO2` yielded a z-score of 1.63. `O=C(NCc1ccco1)c1ccc(S(=O)(=O)c2cccc(S(=O)(=O)N3CCOCC3)c2)cc1` was tested, and the z-score was 0.0723. With `COc1ccc(N(CC(=O)NCc2ccc3c(c2)OCO3)S(=O)(=O)c2c(C)nn(C)c2C)cc1` the z-score was -0.575. In the case of `COc1ccc(-c2nnc(SC(C)C(=O)Nc3cccc(Cl)c3)o2)cc1` (stereo not given), the z-score is reported as -0.517. `COC(=O)CCc1c(C)c(C#N)c2nc3ccccc3n2c1N1CCCC1` gave a z-score of -0.478. `O=C(Nc1ncc(Cl)cn1)c1cccs1` was tested, and the z-score was 0.0318. `CNC(=O)CN1C(=O)c2cccc3cccc1c23` was tested, and the z-score was 0.394. With `COc1ccc(Nc2nc(N3CCCCC3)nc3ccccc23)c(OC)c1` the z-score was 2.6. `COc1ccc(CCn2c(C)cc(C(=O)CSc3nnnn3-c3ccccc3)c2C)cc1` was tested, and the z-score was 0.292. `CN(/N=C/c1cccnc1)c1cnn(-c2ccc(F)c(Cl)c2)c(=O)c1Cl` was tested, and the z-score was -0.0102. `Cc1cc(C)cc(-n2c(SCC(=O)Nc3cccc(S(=O)(=O)NC4=NCCCCC4)c3)nc3ccccc3c2=O)c1` was tested, and the z-score was -0.139. With `CCOC(=O)Cn1c(C)cc(=O)c2cccc(C)c21` the z-score was -0.0778. `O=C(NCc1ccccc1)c1sc(=S)n2c1[nH]c(=O)c1ccccc12` was tested, and the z-score was -0.316. `CC1CCCCC1NC(=O)CSCC(=O)O` (stereo not given) showed a z-score of -0.0424. For `CCN1CCN(C(=S)NCc2ccc(C)cc2)CC1`, the z-score was 0.0391. `CCOC(=O)c1oc2ccc(S(=O)(=O)n3nc(-c4ccc(Cl)cc4)cc3N)cc2c1C` gave a z-score of -0.324. `CN(C)CCNC(=O)c1cc2c(=O)n(C)c3ccccc3c2n1C` showed a z-score of 0.703. In the case of `CS(=O)(=O)N(CC(=O)NCCSc1ccccc1)c1ccc2c(c1)OCO2`, the z-score is reported as 1.46. In the case of `Cc1ccccc1C(=O)Nc1nnc(-c2ccc(F)cc2)o1`, the z-score is reported as -0.035. `CC(C)(C)NS(=O)(=O)c1ccc2c(c1)oc(=O)c1cc(S(=O)(=O)NC(C)(C)C)ccc12` was tested, and the z-score was -0.0322. For `Oc1[nH]c2ccccc2c1N=Nc1ccccc1F`, the z-score was 0.0754. In the case of `O=C(CNC(=O)c1ccccc1F)NCCOc1cccc(Cl)c1Cl`, the z-score is reported as -0.0129. For `O=C(OCC#CCSc1nnc(-c2ccccc2)o1)c1cccs1`, the z-score was -0.745. `O=C(NC(=S)NCCN1CCOCC1)c1ccc(F)cc1` was tested, and the z-score was -0.084. With `COc1cc(OC)cc(-n2nnnc2SCC(=O)N2CCCC2)c1` the z-score was 0.154. With `CC(C)(C)NC(=O)C(=O)NNC(=O)c1ccc(C(C)(C)C)cc1` the z-score was 5.3 (active). Compound `O=C(OCCN1C(=O)c2cccc3c(N4CCOCC4)ccc(c23)C1=O)c1cccc(Cl)c1` has a z-score of 2.81. In the case of `Brc1ccc2[nH]c3c(N4CCc5ccccc5C4)ncnc3c2c1`, the z-score is reported as -0.00372. For `CCCOc1ccc(C2/C(=C(\O)c3c(C)[nH]c(C(=O)OC)c3C)C(=O)C(=O)N2CCN(C)C)cc1` (stereo not given), the z-score was 0.491. `CCOC(=O)C1C(=O)C=C(c2ccc(NS(C)(=O)=O)cc2)CC1c1ccco1` (stereo not given) was tested, and the z-score was 2.57. `COc1ccc(S(=O)(=O)N2CCN(C(=O)c3ccco3)CC2)cc1OC` was tested, and the z-score was -0.51. `O=C(NC(=S)Nc1ccccc1N1CCOCC1)c1ccc(-c2cc(Cl)ccc2Cl)o1` gave a z-score of 0.0698. `O=C(NCc1ccncc1)C(=O)Nc1nc(C23CC4CC(CC(C4)C2)C3)cs1` was tested, and the z-score was 0.792. In the case of `COc1ccc(Cn2nnnc2C(c2ccc(F)cc2)N2CCN(C3CCCC3)CC2)cc1` (stereo not given), the z-score is reported as 3.92 (active). `Oc1c(Cl)cc(Cl)cc1C=Nc1ccccc1N1CCCC1` showed a z-score of 0.0524. With `Cc1nn2c(NCCCN3CCOCC3)c3c(nc2c1-c1ccccc1)CCC3` the z-score was -0.0116. `COc1ccc(-n2c(Cc3cccn3C)nnc2SCC(=O)NCCc2ccccc2)cc1` was tested, and the z-score was -0.482. Work on `NC(=O)CSc1nc2c(sc3ccccc32)c(=O)n1CCCN1CCOCC1` yielded a z-score of 0.869. With `C=CCn1c(-c2csc(-c3ccccc3)n2)n[nH]c1=S` the z-score was 0.103. With `CCC(c1nnnn1C(C)(C)C)N(Cc1ccco1)Cc1cc2cccc(C)c2[nH]c1=O` (stereo not given) the z-score was 0.737. `ClCc1nnc(-c2ccccc2)o1` showed a z-score of -0.143. In the case of `Cn1c(Cc2csc(N)n2)nnc1SCC(=O)NCc1ccccc1`, the z-score is reported as 0.898. Work on `O=C(Cn1cnc2c(nnn2Cc2ccc(F)cc2)c1=O)N1CCN(c2ccccc2)CC1` yielded a z-score of -0.0198. Work on `Cc1cccnc1NC(=O)C1CCCN(S(=O)(=O)c2ccc3c(c2)oc(=O)n3C)C1` (stereo not given) yielded a z-score of 0.166. In the case of `Cc1cc(C)cc(C(=O)N2CCCCCC2)c1`, the z-score is reported as 0.076. `CCN(CC)c1ccc(NC(=O)CN2CCN(S(=O)(=O)c3cc(Cl)ccc3OC)CC2)cc1` showed a z-score of -0.269. For `COc1ccc([N+](=O)[O-])cc1NC(=O)C1CCCO1` (stereo not given), the z-score was -0.326. With `C=CCNC(=O)NC(=O)CSc1nc2cc([N+](=O)[O-])ccc2n1-c1cccc(C(F)(F)F)c1` the z-score was 2.75. Compound `CCCC(C(=O)c1ccccc1)n1cncn1` (stereo not given) has a z-score of -0.313. For `CCOc1ccc(-c2nnn(CC(=O)NCc3ccco3)n2)cc1OCC`, the z-score was 0.241. For `COC(=O)/C=C1\C(=O)N(c2nc3ccc(OC)cc3s2)C(=S)N1c1ccc(F)cc1`, the z-score was 0.0125. `O=C(Cn1c(=O)n(-c2ccccc2)c(=O)c2sccc21)N1CCCC1` showed a z-score of -0.24. With `Cn1ccnc1SCC(=O)c1cc2ccccc2o1` the z-score was 0.608. `O=C1CC(c2ccncc2)c2cc3c(cc2N1)OCCO3` (stereo not given) was tested, and the z-score was 7.59 (active). `O=C1CC(C(=O)Nc2ccc(Br)cc2)C2(CCCC2)O1` (stereo not given) was tested, and the z-score was 2.34. With `CCOC(=O)c1nn(-c2ccc(C)c(C)c2)c(=O)c2c(N)scc12` the z-score was -0.137. For `Cc1cccc(NC(=S)NCC(c2cccnc2)N(C)C)c1` (stereo not given), the z-score was 0.286. `CCc1nnc(NC(=O)CSc2nc(-c3ccccc3)cc(-c3ccc(F)cc3)c2C#N)s1` was tested, and the z-score was -0.163.
